In PubChem BioAssay one finds outcome data, which are given here for 40 molecules.

Results with a measured potency or affinity are listed apart. Inconclusive results are not listed. Activity calls are given as the source filed them.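 Rule for the calls, unless noted: active = fitted half-maximal concentration for viability loss no higher than twice the top valid dose, in every repeat run; inconclusive = repeat runs disagree, flat partial loss, or poor curve fit; inactive = the rest.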

The first assay can be described thus: cytotoxicity in PAX8-dependent RMG-1 cells, dose response, cell-based, cherry-pick (AID 687029;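 active = signal drop whose fitted half-maximal concentration is at most twice the top valid dose, in every test run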;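 note: cells exposed to compound for 96 hours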). As to conditions: RMG-1 viability, CellTiterGlo ATP luminescence, 96 h; series mostly up to 35 µM.
On to `CCC1(O)C(=O)OCc2c1cc1n(c2=O)Cc2cc3c(N)cccc3nc2-1` (stereo not given), for which the call was inactive.
Turning to `CC(C)(C)OC(=O)NCCCC[C@H](NC(=O)c1[nH]cnc1C(=O)N[C@@H](Cc1ccccc1)C(=O)OC(C)(C)C)C(=O)OC(C)(C)C`, the result was inactive.
With `CC(=NNC(=S)N1CCC1)c1ccccn1`, the outcome was inactive.
`CC(=O)Nc1cc(-c2cccc(C(=O)NCCN(C)C)c2)cn2c(-c3cccc(C(F)(F)F)c3)cnc12`: the molecule was classed as inactive.
As to `CC(C)C(=O)N1CCN(c2ccc(NC(=O)c3ccc([N+](=O)[O-])o3)cc2)CC1`, the outcome was inactive.
With `O=C(CCCN1C(=O)/C(=C\c2cccc(Br)c2)SC1=S)Nc1cccnc1`, the outcome was inactive.
`CC(C)N1CCc2c(sc(NC(=O)c3ccc([N+](=O)[O-])o3)c2C(N)=O)C1`: the result was inactive.
With `C=CCNC(=S)N/N=C(\C)c1ccccn1`, the molecule was called inactive.
Still for that read-out and setting: the same measure for `CS(=O)(=O)Nc1ccc2c(c1)[C@@H]1C[C@@H](CC(=O)NCc3ccc(Oc4ccccc4)cc3)O[C@@H](CO)[C@@H]1O2`: “inactive”; for `CCC(=O)OCCNc1cc(Sc2nccn2C)c2nonc2c1[N+](=O)[O-]`: “inactive”.
As for `COc1ccccc1-n1cc([C@@H]2C[C@H]3CN(c4ccccc4)C(=O)[C@]34CCCN24)cn1`, the call was inactive.
`COc1cc(-c2cnc3c(NC=O)cc(-c4ccc(C)cc4)cn23)cc(OC)c1OC`: the outcome was inactive.
For `CC(=NNC(=S)N1CCN(C2CCCCCC2)CC1)c1ccccn1`, the outcome was inactive.
In the case of `N#Cc1c(N)n(C2OC(CO)C(O)C2O)c2ncnc(N)c12` (stereo not given), the result was inactive.
Regarding `CC(C)(C)C(=O)Nc1ccc(NC(=O)c2ccco2)nc1`, the call was inactive.
For the molecule `NC(=O)c1ccsc1NC(=O)c1ccc([N+](=O)[O-])o1`, the call was inactive.
Still for that read-out and setting: the entry for `Cn1cc(C2=C(c3ccc(Cl)cc3Cl)C(=O)NC2=O)c2ccccc21` is “inactive”; for `C[C@H]1CCCCO[C@H](CN(C)C(=O)Nc2ccc(C(F)(F)F)cc2)[C@@H](C)CN([C@@H](C)CO)C(=O)c2cc(NC(=O)Nc3ccc(F)cc3)ccc2O1` it is “inactive”.
Same read-out and setting: the same measure for `CC(=O)NC(c1ccc2ccccc2c1)c1ccc2cccnc2c1O` (stereo not given): “inactive”; for `Cc1ccc2nc(C)cc(Nc3ccc([N+](=O)[O-])cc3)c2c1`: “inactive”.
Take `CCS(=O)(=O)N1Cc2ccccc2CC1C(=O)Nc1nnc(SCc2c(Cl)cccc2Cl)s1` (stereo not given): the molecule was classed as inactive.
In the case of `CCS(=O)(=O)c1ncc(Cl)c(C(=O)Nc2ccc(S(=O)(=O)N3CCCC(C)C3)cc2)n1` (stereo not given), the molecule was called inactive.
The same measure, in the same setting: the same measure for `COc1c(C=O)c2c(c(OC)c1OC)-c1ccc(OC)c(=O)cc1C(NC(C)=O)CC2` (stereo not given): “inactive”.
Same read-out and setting: the same measure for `COc1ccc(OC)c(-c2nnc3n2N=C(c2ccc(OC)c(OC4CCOC4)c2)CS3)c1` (stereo not given): “inactive”.
Turning to `COc1cc(C2C3=C(Nc4ncnn42)c2ccccc2CC3)cc(OC)c1OC` (stereo not given), the call was inactive.
On to `Cn1nnnc1Sc1ncnc2scc(-c3cccc(F)c3)c12`, for which the result was inactive.
On to `Cc1ccc(S(=O)(=O)N(C)C[C@@H]2Oc3ccc(NC(=O)Nc4ccc(C(F)(F)F)cc4)cc3CC(=O)N([C@H](C)CO)C[C@@H]2C)cc1`, for which the outcome was inactive.
On the same count and under the same terms, the entry for `COc1ccccc1NS(=O)(=O)c1cccc(C(=O)N/N=C/c2ccc([N+](=O)[O-])o2)c1` is “inactive”.
As for `CCOCCCNC(=O)c1ccc2c(c1)N=C(CC)c1cc(Br)ccc1S2`, the call was inactive.
Still for that read-out and setting: the entry for `C[C@@H]1CCCCO[C@@H](CN(C)CC2CCCCC2)[C@H](C)CN([C@H](C)CO)C(=O)c2cc(NS(=O)(=O)c3ccc(Cl)cc3)ccc2O1` is “inactive”; for `COc1cc(/C=C2\COC/C(=C\c3cc(OC)c(OC)c(OC)c3)C2=O)cc(OC)c1OC` it is “inactive”; for `N#CC1(NC(=O)Cn2ncc(Cl)c(Cl)c2=O)CCCCC1` it is “inactive”.
In the case of `C#CCN(C[C@@H]1[C@@H](OC(=O)NCc2ccc(OC)c(OC)c2)[C@@H](OC(=O)NCc2ccc(OC)c(OC)c2)Cn2c(=O)ccc(=O)n21)S(=O)(=O)c1ccc(C)cc1`, the outcome was inactive.
In the case of `Cc1cccc(C2(c3cccc(C)c3)CC2C(=O)Nc2ccc([N+](=O)[O-])cc2O)c1` (stereo not given), the call was inactive.
For the molecule `Cn1nnnc1Sc1ncnc2scc(-c3cccc4c3sc3ccccc34)c12`, the molecule was called inactive.
Still for that read-out and setting: the same measure for `CCOC(=O)c1cnc2ccc(C(=O)OC)cc2c1Nc1ccc(C(=O)O)cc1`: “inactive”; for `CC(=O)N1CCc2c(sc(NC(=O)c3ccc([N+](=O)[O-])o3)c2C#N)C1`: “inactive”; for `Oc1c(I)cc(I)c2cccnc12`: “inactive”.
Regarding `COc1cc(/C=N/NS(=O)(=O)c2ccc(C)cc2)ccc1OCc1ccc(C(=O)O)cc1`, the molecule was called inactive.
Turning to `CNC[C@@H](CC1CCCCC1)NC[C@H](CC(C)C)NCCc1cccc(C(F)(F)F)c1`, the molecule was classed as inactive.

The nature of the next assay: cytotoxicity in IOSE-T80 ovarian epithelial cells, dose response, selectivity assay for PAX8 inhibitor project, cell-based, cherry-pick (AID 687032).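 Note: cells exposed to compound for 96 h before reading.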 As to conditions: CellTiterGlo ATP luminescence, 96 h; series mostly up to 35 µM. On the technique in general: In ATP-based viability assays light output follows the ATP content of the culture.
In the case of `CCC1(O)C(=O)OCc2c1cc1n(c2=O)Cc2cc3c(N)cccc3nc2-1` (stereo not given), the result was inactive.
On to `CC(C)(C)OC(=O)NCCCC[C@H](NC(=O)c1[nH]cnc1C(=O)N[C@@H](Cc1ccccc1)C(=O)OC(C)(C)C)C(=O)OC(C)(C)C`, for which the result was inactive.
Regarding `CC(=NNC(=S)N1CCC1)c1ccccn1`, the call was inactive.
On the same count and under the same terms, the same measure for `CC(=O)Nc1cc(-c2cccc(C(=O)NCCN(C)C)c2)cn2c(-c3cccc(C(F)(F)F)c3)cnc12`: “inactive”; for `CC(C)C(=O)N1CCN(c2ccc(NC(=O)c3ccc([N+](=O)[O-])o3)cc2)CC1`: “inactive”; for `O=C(CCCN1C(=O)/C(=C\c2cccc(Br)c2)SC1=S)Nc1cccnc1`: “inactive”.
For `CC(C)N1CCc2c(sc(NC(=O)c3ccc([N+](=O)[O-])o3)c2C(N)=O)C1`, the molecule was classed as inactive.
For `C=CCNC(=S)N/N=C(\C)c1ccccn1`, the outcome was inactive.
Consider `CS(=O)(=O)Nc1ccc2c(c1)[C@@H]1C[C@@H](CC(=O)NCc3ccc(Oc4ccccc4)cc3)O[C@@H](CO)[C@@H]1O2`, for which the outcome was inactive.
For the molecule `CCC(=O)OCCNc1cc(Sc2nccn2C)c2nonc2c1[N+](=O)[O-]`, the molecule was called inactive.
On to `COc1ccccc1-n1cc([C@@H]2C[C@H]3CN(c4ccccc4)C(=O)[C@]34CCCN24)cn1`, for which the molecule was classed as inactive.
Same read-out and setting: the same measure for `COc1cc(-c2cnc3c(NC=O)cc(-c4ccc(C)cc4)cn23)cc(OC)c1OC`: “inactive”; for `CC(=NNC(=S)N1CCN(C2CCCCCC2)CC1)c1ccccn1`: “inactive”; for `N#Cc1c(N)n(C2OC(CO)C(O)C2O)c2ncnc(N)c12` (stereo not given): “inactive”.
For the molecule `CC(C)(C)C(=O)Nc1ccc(NC(=O)c2ccco2)nc1`, the result was inactive.
For `NC(=O)c1ccsc1NC(=O)c1ccc([N+](=O)[O-])o1`, the molecule was classed as inactive.
For the molecule `Cn1cc(C2=C(c3ccc(Cl)cc3Cl)C(=O)NC2=O)c2ccccc21`, the outcome was inactive.
On to `C[C@H]1CCCCO[C@H](CN(C)C(=O)Nc2ccc(C(F)(F)F)cc2)[C@@H](C)CN([C@@H](C)CO)C(=O)c2cc(NC(=O)Nc3ccc(F)cc3)ccc2O1`, for which the molecule was called inactive.
For the molecule `CC(=O)NC(c1ccc2ccccc2c1)c1ccc2cccnc2c1O` (stereo not given), the outcome was inactive.
Still for that read-out and setting: the same measure for `Cc1ccc2nc(C)cc(Nc3ccc([N+](=O)[O-])cc3)c2c1`: “inactive”.
In the case of `CCS(=O)(=O)N1Cc2ccccc2CC1C(=O)Nc1nnc(SCc2c(Cl)cccc2Cl)s1` (stereo not given), the result was inactive.
Turning to `CCS(=O)(=O)c1ncc(Cl)c(C(=O)Nc2ccc(S(=O)(=O)N3CCCC(C)C3)cc2)n1` (stereo not given), the outcome was inactive.
Regarding `COc1c(C=O)c2c(c(OC)c1OC)-c1ccc(OC)c(=O)cc1C(NC(C)=O)CC2` (stereo not given), the call was inactive.
Same read-out and setting: the entry for `COc1ccc(OC)c(-c2nnc3n2N=C(c2ccc(OC)c(OC4CCOC4)c2)CS3)c1` (stereo not given) is “inactive”; for `COc1cc(C2C3=C(Nc4ncnn42)c2ccccc2CC3)cc(OC)c1OC` (stereo not given) it is “inactive”; for `Cn1nnnc1Sc1ncnc2scc(-c3cccc(F)c3)c12` it is “inactive”.
Take `Cc1ccc(S(=O)(=O)N(C)C[C@@H]2Oc3ccc(NC(=O)Nc4ccc(C(F)(F)F)cc4)cc3CC(=O)N([C@H](C)CO)C[C@@H]2C)cc1`: the molecule was called inactive.
Take `COc1ccccc1NS(=O)(=O)c1cccc(C(=O)N/N=C/c2ccc([N+](=O)[O-])o2)c1`: the molecule was classed as inactive.
`CCOCCCNC(=O)c1ccc2c(c1)N=C(CC)c1cc(Br)ccc1S2`: the result was inactive.
Take `C[C@@H]1CCCCO[C@@H](CN(C)CC2CCCCC2)[C@H](C)CN([C@H](C)CO)C(=O)c2cc(NS(=O)(=O)c3ccc(Cl)cc3)ccc2O1`: the result was inactive.
Still for that read-out and setting: the entry for `COc1cc(/C=C2\COC/C(=C\c3cc(OC)c(OC)c(OC)c3)C2=O)cc(OC)c1OC` is “inactive”.
Regarding `N#CC1(NC(=O)Cn2ncc(Cl)c(Cl)c2=O)CCCCC1`, the call was inactive.
On to `C#CCN(C[C@@H]1[C@@H](OC(=O)NCc2ccc(OC)c(OC)c2)[C@@H](OC(=O)NCc2ccc(OC)c(OC)c2)Cn2c(=O)ccc(=O)n21)S(=O)(=O)c1ccc(C)cc1`, for which the molecule was classed as inactive.
Turning to `Cc1cccc(C2(c3cccc(C)c3)CC2C(=O)Nc2ccc([N+](=O)[O-])cc2O)c1` (stereo not given), the call was inactive.
As for `Cn1nnnc1Sc1ncnc2scc(-c3cccc4c3sc3ccccc34)c12`, the outcome was inactive.
Regarding `CCOC(=O)c1cnc2ccc(C(=O)OC)cc2c1Nc1ccc(C(=O)O)cc1`, the result was inactive.
As to `CC(=O)N1CCc2c(sc(NC(=O)c3ccc([N+](=O)[O-])o3)c2C#N)C1`, the call was inactive.
Consider `Oc1c(I)cc(I)c2cccnc12`, for which the molecule was called inactive.
With `COc1cc(/C=N/NS(=O)(=O)c2ccc(C)cc2)ccc1OCc1ccc(C(=O)O)cc1`, the result was inactive.
Same read-out and setting: the entry for `CNC[C@@H](CC1CCCCC1)NC[C@H](CC(C)C)NCCc1cccc(C(F)(F)F)c1` is “inactive”.
